Screens deposited in PubChem BioAssay by Broad Institute.
C2C12 statin: protects C2C12 myotubes from simvastatin toxicity | 330,000 compounds, 0.78% hits | rescue of ATP level, % at 7.49 µM | AID 602340 | ATP luminescence, 48 h; scaled: DMSO 0, geranylgeraniol control 100;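 active means mean ATP rescue above about 67%, or every replicate alone reaching that limit, limit read from the data, passing the limit was not always enough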;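 further: myotubes were challenged with 10 µM simvastatin during compound exposure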
F508del corr: correctors of CFTR F508del function in bronchial epithelial cells. CFBE cells, YFP halide quenching; stimulated with forskolin plus potentiator P3; % fluorescence drop versus neutral controls. activity (quench increase), % at 7.58 µM. 350,000 compounds, 0.36% hits. AID 720511;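 active means mean added fluorescence quench of at least 8% versus neutral control, with both replicates also reaching 8%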;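 further: cells transiently co-express mutant CFTR-F508del with the halide-sensitive YFP; corrector assay measuring rescue of mutant channel to the surface after 24 h compound exposure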
ARNT-TACC3 inh: disrupts binding between human ARNT and TACC3 | Q9Y6A5 | AlphaScreen His-ARNT PAS-B/GST-TACC3 binding, luminescence; TACC3 fragment carries E629A point mutation | inhibition, % at 9.99 µM | 390,000 compounds, 0.66% hits;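 active means mean inhibition of replicates at least 50% and at least half of replicates each reaching 50%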;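 further: 0% = complete ARNT plus TACC3 wells and 100% = ARNT alone without TACC3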
PglD DTNB: blocks C. jejuni PglD acetyltransferase activity. AID 602405. inhibition, % at 12.5 µM. 360,000 compounds, 0.098% hits. purified PglD enzyme, DTNB colorimetric CoA detection; in the data active means inhibition above about 16%, passing the limit was not always enough
AlphaScreen ctr: counter-screen for ARNT/TACC3 inhibitors: AlphaScreen artifacts. shares compounds with ARNT-TACC3 inh. His-ARNT PASB-GST AlphaScreen artifact counter-screen, luminescence. AC50, µM (titrated, usually from 68 µM), without a hit: at the highest dose activity change, negative = signal decrease. AID 651705. 1,200 compounds, 50% hits;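 active means every separate test run was called active for a drop in luminescence, with AC50 within twice the top valid dose, actives reach about 71 µM in these data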
The depositor's hits bear a star; . = not tested or not shown; + = active, no number; [ ] = remark or other dose. Compounds with a hit are over-represented: about 1.4% of the library has one in this group of screens.

SMILES	C2C12 statin	F508del corr	ARNT-TACC3 inh	PglD DTNB	AlphaScreen ctr
O=C(CSc1cccc2cccnc12)N1CCCC1	.	.	87.3*	.	10.2µM*
CC(C)NC(=O)Nc1ccc2c(c1)C(=O)N([C@H](C)CO)C[C@H](C)[C@@H](CN(C)C(=O)Cc1ccccc1)OCCCC[C@H](C)O2	.	3.1	96.7*	-3.0	-7.4%[38 µM]
Nc1ccccc1C(=O)N=Nc1[nH]c(N)c2ccccc12	.	0.9	61.6*	.	55.7µM*
Oc1ccccc1C(Nc1nccs1)c1ccc2cccnc2c1O (configuration not stated)	45.8	1.6	61.1*	0.4	11.9µM*
CC(C)(C)C1=CC(=Nc2ccccc2N)C=C(C(C)(C)C)C1=O	4.2	-3.8	53.7*	.	1.52µM*
COCc1cn(CC[C@@H]2CC[C@H](NC(=O)c3ccncc3)[C@@H](CO)O2)nn1	-2.4	-0.4	-11.5	1.4	.
CC(C)(C)c1ccc(C(=O)Nc2nnc(C3=COCCO3)o2)cc1	-0.2	2.1	44.2	2.5	.
O=C(O)C1CC2CCC1CC2 (configuration not stated)	.	3.4	0.1	.	.
C[C@H](CO)N1C[C@H](C)[C@@H](CN(C)Cc2ccc(-c3ccccc3)cc2)Oc2ccc(NC(=O)Nc3ccccc3)cc2C1=O	-12.4	-0.1	0.6	-1.2	.
C[C@@H]1CN([C@@H](C)CO)C(=O)c2cc(NC(=O)CCCN(C)C)ccc2O[C@H]1CN(C)Cc1ccc2c(c1)OCO2	.	0.7	.	.	.
Cc1[nH][nH]c(=O)c1C(c1ccc(Br)cc1)c1c(C)[nH][nH]c1=O	-12.3	2.3	11.3*	1.2	-2.1%
CN(C)C(=O)CSc1cccc2cccnc12	44.4	.	60.4*	0.3	15µM*
O=C(C[C@H]1C[C@@H]2c3cc(NC(=O)c4ccc5c(c4)OCO5)ccc3O[C@@H]2[C@H](CO)O1)NCc1ccccn1	4.0	-0.4	0.6	-0.9	.
O=C(N[C@@H]1CC[C@@H](CCn2cc(-c3ccccn3)nn2)O[C@@H]1CO)c1ccncc1	-3.0	-1.5	77.0*	-2.2	38.1µM*
O=C(N/N=C/c1cc([N+](=O)[O-])ccc1O)c1ccncc1	5.9	-1.0	56.6*	.	12.4µM*
Cn1cnc(S(=O)(=O)N2CC[C@@H]3[C@H]2c2cc(-c4cccc(F)c4)ccc2N[C@@H]3CO)c1	-24.5	1.1	6.1	3.3	.
O=S(=O)(N[C@@H]1CC[C@@H](CCn2cc(-c3ccccn3)nn2)O[C@H]1CO)c1cccc(F)c1	-0.8	0.5	91.5*	-1.7	59.9µM*
C[C@@H]1CCCCO[C@@H](CN(C)C(=O)Nc2cccc3ccccc23)[C@H](C)CN([C@@H](C)CO)C(=O)c2cc(NC(=O)Nc3cccc4ccccc34)ccc2O1	.	1.1	.	.	.
CC(=O)N(C)C[C@H]1Oc2cc(-c3ccccc3C)ccc2S(=O)(=O)N([C@H](C)CO)C[C@@H]1C	6.5	0.6	-2.1	1.2	.
CC=Cc1ccc2n(c1=O)C[C@@H]1[C@@H](CO)[C@H](C(=O)NC3CCC3)[C@H]2N1S(=O)(=O)c1cn(C)cn1 (mixture of isomers)	25.9	.	5.0	0.5	.
Clc1ccc(OCc2nc(-c3ccccn3)n[nH]2)cc1	39.1	.	66.3*	3.3	28.4µM*
Cc1nnc(NC(=O)CSc2nnc(CNC(=O)c3ccc(S(=O)(=O)N(C)C)cc3)o2)s1	.	1.5	63.5*	-2.8	-2.0%
O=S(=O)(N[C@H]1CC[C@@H](CCn2cc(-c3ccccn3)nn2)O[C@@H]1CO)c1cccc(Cl)c1	-4.2	-0.2	95.5*	6.9	47.6µM*
CC(=O)Nc1cc(-c2ccccc2F)cn2c(-c3ccccc3)cnc12	-17.5	0.2	.	-1.1	.
CCOc1cccc(/C=N/NC(=O)c2cc(-c3cccn3C)n[nH]2)c1O	7.9	5.0	51.1*	.	-30.5%
SMILES	C2C12 statin	F508del corr	ARNT-TACC3 inh	PglD DTNB	AlphaScreen ctr
Cc1ccc(C2(C)NC(=O)N(CC(=O)Nc3nc(-c4ccccn4)cs3)C2=O)cc1 (configuration not stated)	10.7	10.0*	53.5*	0.6	32.8µM*
CC(C)CC#Cc1ccc2c(c1)O[C@@H](CN(C)Cc1ccccn1)[C@H](C)CN([C@@H](C)CO)S2(=O)=O	-48.0	.	-0.1	0.3	.
COc1ccc(NC(=O)Nc2ccc3c(c2)C(=O)N([C@H](C)CO)C[C@H](C)[C@@H](CN(C)C(=O)CCC(F)(F)F)OCCCC[C@@H](C)O3)cc1	.	1.3	2.7	1.4	.
COc1cc(C2Nc3ccccc3C(=O)N2NS(C)(=O)=O)c([N+](=O)[O-])cc1OC (configuration not stated)	-16.0	0.0	+	2.7	-11.1%
COc1ccc2c3c(n(C)c2c1)[C@H](CO)N(CC1CCOCC1)CC31CN(C(=O)c2cccc(F)c2)C1	.	-0.8	.	.	.
CN(CC(=O)Nc1cccc(S(=O)(=O)N2CCCC2)c1)CC(=O)Nc1ccc(Cl)c(C(F)(F)F)c1	-7.6	4.3	-2.6	-5.2	.
COc1ccc(-c2ccc3n(c2=O)C[C@H]2[C@H](CO)[C@@H](C(=O)NCCN4CCCCC4)N(C)[C@@H]32)cc1	.	-0.9	.	.	.
O=C(CN1CCOCC1)N[C@H]1CC[C@@H](CCNC(=O)C2CCC2)O[C@H]1CO	-4.2	-0.5	2.3	-7.8	.
C[C@H]1CN([C@@H](C)CO)C(=O)c2cccc(NC(=O)C3CCCCC3)c2O[C@H]1CN(C)CC1CCCCC1	-64.7	1.4	-1.4	-0.7	.
Cc1cccn2c(=O)c(C=O)c(N3CC(C)OC(C)C3)nc12 (configuration not stated)	.	-0.2	2.4	.	.
COc1cc(/C=N/NC(=O)c2cccc([N+](=O)[O-])c2)cc(OC)c1O	.	-0.3	3.2	.	.
COc1ccc(-c2[nH]ncc2/C=N\NC(=O)c2cccs2)cc1OC	.	-0.6	51.2*	1.6	-21.5%
COc1cccc(/C=N/NC(=O)CNC(=O)c2ccc3c(c2)OCCO3)c1O	.	.	13.0	-6.4	.
O=C(COC(=O)c1ccc(Br)cc1)NCc1ccccc1	.	.	-3.2	-2.8	.
Cc1ccc(-c2cc(=O)c3cc(F)ccc3[nH]2)cc1	9.5	3.2	-3.7	-0.1	.
Cc1cc(=O)[nH]c(-n2ncc(C#N)c2N)n1	-5.0	-1.7	56.2*	15.1	-13.4%
Cn1c2ccccc2c2cc(C(=O)NNC(=O)CCl)sc21	.	-4.7	-8.2	.	.
CCOC(=O)c1c(C)[nH]c(N=Nc2cccc(C)c2)c1C	10.0	.	36.2*	-2.2	21.3µM*
O=C(CSc1nnc(CNC(=O)c2ccc(F)cc2)o1)Nc1nccs1	-11.3	-3.0	62.5*	-2.7	-14.1%
C[C@@H]1CN([C@@H](C)CO)C(=O)Cc2cc(NC(=O)NC3CCCCC3)ccc2O[C@H]1CN(C)C(=O)Nc1ccc2c(c1)OCO2	-7.8	-0.5	-5.7	2.8	.
O=C(c1ccco1)[C@@H]1[C@@H]2C(=O)N(c3ccccc3)C(=O)[C@@H]2C2c3ccccc3C=CN21 (some centres not stated)	.	.	40.9*	.	-33.6%
O=C(NN=Cc1c(O)ccc2ccccc12)c1ccncc1	.	6.1	56.3*	.	49.1µM*
Oc1cc(-c2ccncc2)cc2cccnc12	1.9	2.7	67.2*	4.6	11.7µM*
CN(CC(=O)Nc1ccc(Cl)c(C(F)(F)F)c1)CC(=O)NC1CCCCC1	-4.7	.	-2.1	2.5	.
